Bioassay records from PubChem.
Compounds with a hit are over-represented: about 14% of the library has one in this group of screens.
HCV inhibitor – HCV inhibition. Huh7.5.1 HCVcc-Cre infection, luciferase reporter, 44 h. Potency, µM (doses to about 41.8 µM), without a hit: at the top dose activity change, negative = inhibition, usual class: inhibitors. hit rate 3.4% among 340,000; further: potency means the concentration at half of the fitted maximal effect
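A cell-based infection assay in which seeded cells (1,000 per well) receive test compound after 4 h, are inoculated with HCVcc-Cre at approximately 0.5 moi, and are incubated 44 h before luminescence detection.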
Pf growth 96h – P. falciparum growth inhibition at 96 hour, primary screen for plastid delayed-death inhibitors; P. falciparum luciferase reporter growth, 96 h; Potency, µM (titrated, usually from 28.7 µM), for inactives: at the top dose activity change, negative = inhibition, actives largely listed as inhibitors; hit rate 6.9% among 320,000; AID 504834; further: potency means the concentration at half of the fitted maximal effect
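Parasite growth measured via integrated firefly luciferase reporter in P. falciparum. Infected erythrocytes at 2% hematocrit, 0.05% parasitemia final were treated 96 hours at 37 C under 5% CO2, and luminescence was read.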
Pf growth 48h – inhibits P. falciparum growth in the first generation, 48 h. P. falciparum luciferase growth in erythrocytes, 48 h. Potency, µM (titrated, usually from 28.7 µM), inactives show at the top dose activity change, negative = inhibition, actives largely listed as inhibitors. hit rate 5.9% among 310,000; further: potency means the concentration at half of the fitted maximal effect
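Luciferase-expressing P. falciparum in infected erythrocytes (2% hematocrit, 0.1% parasitemia final) in RPMI 1640/0.5% Albumax were exposed to compound for 48 hours at 37 C, 5% CO2; growth read as luminescence.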
HCMV inh – blocks human cytomegalovirus replication. HFF cells, HCMV-luciferase reporter, 72 h; hits give low values. activity change, negative = inhibition, % at 57.5 µM. AID 1259415. hit rate 4.5% among 410,000; in the data active means activity change below about -60%; inconclusive means no clear call, values can overlap the other calls; inactive means above about -39%
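Human foreskin fibroblasts infected with luciferase-reporter HCMV at MOI 1 PFU/cell, compounds at two doses. Luciferase measured 72 h post infection; normalized to buffer-only basal and Salinomycin (10uM) controls.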
Marburg entry inh – blocks Marburg virus binding to or entry into cells | hit rate 1.8% among 300,000 | Potency, µM (highest dose often 37.8 µM), for inactives: at the highest dose activity change, negative = inhibition, hits mostly inhibitors | Marburg virus pseudotyped entry inhibition, cell reporter | AID 540276; calls by dose curve; tested in HEK293 cells; further: potency means the concentration at half of the fitted maximal effect
Lassa entry inh – blocks Lassa virus binding to or entry into cells; hit rate 1.2% among 300,000; Lassa virus pseudotype entry inhibition, cell reporter; Potency, µM (series often up to 37.9 µM), for the others: top-dose activity change, negative = inhibition, actives largely listed as inhibitors; calls by dose curve; tested in HEK293 cells; further: potency means the concentration at half of the fitted maximal effect; nearly all actives have a fitted effect of over 50% in size
* marks the source's active call; other numbers are inactive results; ? = inconclusive; · = no result given; + = active, no number; ! = a repeat was not active; [ ] = dose if it differs, or a comment. Unless noted, the call rests on the fitted dose curve; in most records, active means well fitted inhibition curve with a large enough effect; inconclusive means small, poorly fitted or top-dose-only effect, or another doubt; inactive means no such curve, though single readings can be large or run the other way. On the % scale 0 is the no-effect control and ±100 the full control effect.

SMILES	HCV inhibitor	Pf growth 96h	Pf growth 48h	HCMV inh	Marburg entry inh	Lassa entry inh
COc1ccc(CCC(C)NC(=O)CCc2ccccc2)c(OC)c1 (centres undefined)	?	?	9.3µM*	-40	?	?
COc1ccc(CNC(=O)C2CC(c3cc(C(F)(F)F)cc(C(F)(F)F)c3)=NO2)cc1 (centres undefined)	-19%	36%	38%	4	·	·
Cc1cc(C(=O)CSc2nnc(-c3ccco3)o2)c(C)n1-c1ccc2c(c1)OCCO2	13µM*	12µM*	·	-28	-15%	?
O=C1C=C(Nc2ccccc2)CC(c2ccccc2)C1 (centres undefined)	6%	1.9µM*	-14%	3	-2%[46.1 µM]	-26%
O=C(N/N=C/c1ccco1)c1ccc(OCc2ccccc2)cc1	-26%	-43%	?	22	10%	16%
COc1ccccc1NC(=O)NC1(C(=O)N2CCCCC2)CCCCC1	16%	-12%	-2%	-24	3%[46.1 µM]	28%[46.1 µM]
CC1(O)C(=O)C=C2C=C(c3ccc(C#N)cc3)OC=C2C1=O (centres undefined)	·	·	·	·	7%[14.2 µM]	?
O=C(CSc1cccc2cccnc12)Nc1ccc(S(=O)(=O)N2CCOCC2)cc1	-28%	-9%	12µM*	-37	?	-24%
O=C1CC(c2cc(Br)ccc2F)c2cc3c(cc2N1)CCC3 (centres undefined)	?	-53%	?	-73*	?	?
O=C(Nc1nc(-c2ccc(S(=O)(=O)N3CCCC3)cc2)cs1)c1cccs1	?	-5%	?	-87*	?	?
O=S(=O)(c1ccc2oc(=S)[nH]c2c1)N1CCOCC1	-1%	8.3µM*	?	?	-20%	12%
O=C(OCC(=O)N1CCOCC1)c1cncc(Br)c1	·	·	·	-27	·	·
CCc1ccc(NC(=O)Cn2cnc3sc(C)c(S(=O)(=O)N4CCC(C)CC4)c3c2=O)cc1	·	·	·	-4	?	14%[46.1 µM]
COc1ccc(CCNC(=O)/C=C/c2ccc(S(=O)(=O)N3CCOCC3)cc2)cc1	-5%	?	-17%	34	·	·
CC(C)(O)C(=O)NN(Cc1ccccc1)c1ccccc1	16%	-17%	12%	-14	?	-3%
CCOC(=O)c1[nH]c(C)c(C(=O)OCc2ccccc2F)c1C	3.2µM*	-26%	-15%	-19	?	5.6µM*
COc1ccc(Cn2c(=O)c3oc4ccccc4c3n(Cc3ccc(Cl)cc3)c2=O)cc1	·	·	·	17	·	14%[46.1 µM]
CCNc1nc(NCC)nc(OCCOC(C)=O)n1	-5%	4.1µM*	-6%	18	13%	20%
CC(C)(C)C(=O)Nc1ccc(N=Nc2ccccc2)cc1	?	56%	27%	-62*	?	?
CCOC(CNC(=O)c1cccn2c(=O)c3cc(Cl)ccc3nc12)OCC	?	?	·	-27	?	-17%
COc1ccc(CCNS(=O)(=O)c2ccc3c(c2)NC(=O)CCS3)cc1OC	-6%	?	?	-18	?	?
O=C(COc1ccccc1F)Nc1ccccc1C(=O)NC1CC1	?	11%	-9%	-20	·	·
Cc1ccc(S(=O)(=O)N2C[C@H]3C(=O)C[C@@H](c4ccccc4)N(S(=O)(=O)c4ccccc4C)[C@H]3C[C@H]2c2ccccc2)cc1	·	·	·	-7	·	·
Cc1ccc(-c2nn(CC(=O)NCc3ccccn3)c(=O)c3ccccc23)cc1S(=O)(=O)N(C)C	-11%	2%	-21%	33	13%[46.1 µM]	-3%
COC(=O)c1ccc(Oc2nc3c(c(=O)n(C)c(=O)n3C)n2Cc2ccc(Cl)c(Cl)c2)cc1	·	·	·	1	·	-1%[46.1 µM]
SMILES	HCV inhibitor	Pf growth 96h	Pf growth 48h	HCMV inh	Marburg entry inh	Lassa entry inh
COc1cc(NC(=O)c2cc([N+](=O)[O-])ccc2NC(=O)CN2CCN(c3ccccn3)CC2)cc(OC)c1	?	?	14%	-12	8.9µM*	?
O=C(NCc1cccs1)c1cccc(N2CCCC2=O)c1	1%	100%	25%	44	1%	7%
CC1(C)CC(=O)C2=C(C1)N1C(=C(C#N)C2c2ccc(Cl)cc2)N=C(N)c2ccccc21 (centres undefined)	8.9µM*	13µM*	?	-93*	?	?
CCOC(=O)c1c[nH]c2cc(OCC(C)C)c(OCC(C)C)cc2c1=O	·	0.038µM*	0.054µM*	·	·	·
CC(=O)Nc1ccc(NC(=O)C2CCN(C(=O)NC3CCCCC3)CC2)cc1	6%	5.2µM*	-3%	-15	-17%[46.1 µM]	-14%
Cc1ccc(OCC(=O)NC(=S)Nc2cccc(NC(=O)c3ccccc3)c2)cc1	1%	?	8%	29	?	-26%
O=C(NC1CCCc2ccccc21)C1CCN(c2c3c(nc4ncnn24)CCC3)CC1 (centres undefined)	-5%	-22%	?	-16	?	-14%
CCOC(=O)C(Cc1ccccc1)(Nc1ccccc1)C(O)c1ccc([N+](=O)[O-])cc1 (centres undefined)	·	·	·	23	·	·
COc1ccc(C2/C(=C(/O)c3ccc4c(c3)CC(C)O4)C(=O)C(=O)N2CCN2CCOCC2)cc1 (centres undefined)	0%	22%	1%	-7	-4%	-7%
COc1cc(CN2CCN(S(=O)(=O)c3ccc(NC(C)=O)cc3)CC2)cc(OC)c1OC	·	·	·	-106*	·	-2%[46.1 µM]
CCOC(=O)N1CCN(C2=C(NS(=O)(=O)c3ccccc3)C(=O)c3ccccc3C2=O)CC1	?	9.3µM*	13µM*	-19	2%[46.1 µM]	?
COc1ccc2[nH]c(=O)c(CN(CC3CCCO3)C(=O)Nc3ccc(F)cc3)cc2c1 (centres undefined)	?	27%	26%	-31	?	11µM*
COc1cccc2sc(N(Cc3cccnc3)C(=O)c3ccc(S(=O)(=O)N(C)C)cc3)nc12	·	·	·	-8	·	-8%[46.1 µM]
Fc1ccc(-c2cn(-c3ccccc3)c3[n+]2CCS3)cc1	?	0.41µM*	0.93µM*	-25	2%[46.1 µM]	-27%[46.1 µM]
O=C(Nc1nnc(SCc2ccc(F)cc2)s1)c1ccccn1	?	?	?	-99*	?	?
COC(=O)CNC(=O)c1cccc(-c2ccc(OC)cc2)c1	6%	2.3µM*	66%	-17	10%[46.1 µM]	16%
Cc1ccc(Nc2ccc(-n3ccnc3)nn2)cc1C	-3%	10µM*	?	-26	-11%	?
